The text below walks through data of PubChem BioAssay (NCI).

About 83,000 compounds went through this panel and 20% of them were active in at least one assay; those are over-represented in the sample as a whole.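 Treatment: one concentration, 48 hours, 96-well format. Scoring: percent growth, with anything below 10 considered active.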 Activity calls are given as the source filed them.

For one experiment, the system named is NCI-H322M lung. As to the kind of experiment: NCI-60 one-dose screen, 48 h (100 = growth as untreated, 0 = no growth, -100 = all killed). The settings on record: 10 µM unless noted.
Regarding `COc1cc(C(=O)/C=C/c2c(-c3ccc(F)cc3)nc3sccn23)cc(OC)c1OC`, the growth is 29.9% (inactive).

As for `Nc1nc(N)c2c(n1)NC(c1ccc(F)cc1)C1CCc3ccccc3C1=N2` (centres undefined), the growth is 67.3% (inactive).

As for `COc1ccc(-c2cc(-c3ccc(Cl)cc3)nc(NCCCCNc3ccnc4cc(Cl)ccc34)n2)cc1`, the growth is 94.4% (inactive).

`Cc1cc(C)nc(SCC(=O)Nc2cccc(N=Cc3ccccc3O)c2)n1`: the growth was 101% (inactive).

Regarding `O=C(Nc1ccc(Nc2ccncc2)cc1)c1ccc([N+](=O)[O-])cc1`, the growth was 90.4% (inactive).

Regarding `O=C1COCCN1c1ccc(NCc2cn(Cc3cccc4ccccc34)c3ccccc23)cc1`, the growth was 91.5% (inactive).

`O=C1/C(=C\c2cccn2Cc2ccccc2)c2ccccc2N1c1c(Cl)cccc1Cl`: the growth is 54.8% (inactive).

With `CCCCCN(CCCCC)CCCCCCCCN1CCCc2ccccc21`, the growth is 89.9% (inactive).

For the molecule `CC(C)CSc1ncnc2nc[nH]c12`, the growth is 103% (inactive).

Consider `CCN(CC)CCCC(C)Nc1ccnc2cc(Cl)c(SCc3ccccc3)cc12` (centres undefined), for which the growth is -28.9% (active).

In the case of `O=C(Nc1ccc(C(=O)/C=C/c2ccc(N3CCOCC3)cc2)cc1)Nc1ccc([N+](=O)[O-])cc1`, the growth was 63.1% (inactive).

Turning to `Cc1ccc(-c2cn(C/C=C3\C=CN(S(=O)(=O)c4ccccc4)CC3)nn2)cc1`, the growth is 95.8% (inactive).

As for `CCOc1ccc2sc(NS(=O)(=O)c3ccc(N)cc3)nc2c1`, the growth is 109% (inactive).

Turning to `O=C(NCCCNC(=O)OCc1ccc2c(Br)cc(Br)c(O)c2n1)OCc1ccc2c(Br)cc(Br)c(O)c2n1`, the growth was 32.7% (inactive).

As for `C=CCc1nc2ccccc2s1`, the growth was 106% (inactive).

Turning to `CCN(CC)CCCNCc1cc(-c2ccccc2)nc2ccccc12`, the growth was 102% (inactive).

Turning to `C=C(C)[C@@H]1CC[C@]2(C(N)=O)CC[C@]3(C)[C@H](CC[C@@H]4[C@@]5(C)C/C(=C/c6cccnc6)C(=O)C(C)(C)[C@@H]5CC[C@]43C)[C@@H]12`, the growth is 12.7% [100 µM] (inactive).

As to `COC(=O)C(=Cc1ccccc1[N+](=O)[O-])C(=O)OC`, the growth was 54.9% (inactive).

On to `CCOC(CNC(=O)c1cccc([N+](=O)[O-])c1)OCC`, for which the growth was 109% (inactive).

With `Cc1ccc(-c2cc(O)c(-c3ccc(C)cc3C)cc2O)c(C)c1`, the growth is 106% (inactive).

Turning to `Fc1cc2[nH]ncc2c2c3c(c(-c4cn[nH]c4)nc12)CCCC3`, the growth was 2.77% (active).

For the molecule `O=C(CCN1CCCCC1)c1ccc(Cl)cc1`, the growth was 99.9% (inactive).

As for `CCOC(=O)C1=C(C(=O)c2ccc(Br)cc2)C(c2ccc(Br)cc2)NC(=S)N1` (centres undefined), the growth was 97.3% (inactive).

Consider `Cn1cc(-c2noc(-c3cn(C)c4ncc(F)cc34)n2)c2cc(Cl)ccc21`, for which the growth was 50.3% (inactive).

Consider `O=[N+]([O-])c1cc([N+](=O)[O-])c(NN=C(c2ccc(O)cc2)c2ccc(O)cc2)cc1Cl`, for which the growth was 9.47% (active).

In the case of `NNC(=O)c1ccc(C(=O)NN)cc1`, the growth is 102% (inactive).

As to `CN(C)CCOc1ccc(/C(=C(/CCCl)c2ccccc2)c2ccccc2)cc1`, the growth was 37.1% (inactive).

Regarding `CC(=O)Nc1ccc2nc3ccc(NC(C)=O)cc3[n+](-c3ccccc3)c2c1`, the growth was 109% (inactive).

Regarding `COc1ccc(/C=C(/C(=O)c2ccc(Cl)cc2)C(=O)C(F)(F)F)cc1`, the growth was 77.7% (inactive).

As for `COc1cc2c(c(OC)c1)C1c3cc(OC)ccc3NC(=O)N1CC2` (centres undefined), the growth was 102% (inactive).

Regarding `COc1ccc(C=C2c3ccccc3-c3ccccc32)cc1`, the growth is 72.2% (inactive).

As for `O=S(=O)(c1ccc(N/N=C\c2ccccc2Cl)cc1)c1ccc(N/N=C/c2ccccc2Cl)cc1`, the growth is 94.2% (inactive).

`CSc1nc(N)c(N=Nc2ccc(S(=O)(=O)Nc3nnc(C)s3)cc2)c(=O)[nH]1`: the growth was 109% (inactive).

In the case of `C=C(C)[C@@H]1CC[C@]2(C)[C@H](CC=C3[C@@H]4[C@@H](C)[C@H](C)CC[C@]4(C(N)=O)CC[C@]32C)[C@@]1(C)CCC#N`, the growth was 0.378% [100 µM] (active).

Consider `CCOC(=O)CC(c1ccccc1)C(C#N)c1ccccc1` (centres undefined), for which the growth is 108% (inactive).

On to `Clc1ccc(/C=N/Nc2nc3ccccc3s2)c(Cl)c1`, for which the growth was 93.4% (inactive).

Take `CC1(C)CC[C@]2(C(=O)O)CC[C@]3(C)[C@H](CC[C@@H]4[C@@]5(C)CCC(=O)C(C)(C)[C@@H]5CC[C@]43C)[C@H]2[C@H]1OC(=O)C(F)(F)F`: the growth was -65.6% [100 µM] (active).

A further experiment has as its system HOP-62 NSCLC. The experiment is described as above. The settings on record: 10 µM unless noted.
On to `COc1cc(C(=O)/C=C/c2c(-c3ccc(F)cc3)nc3sccn23)cc(OC)c1OC`, for which the growth was 61.3% (inactive).

Consider `Nc1nc(N)c2c(n1)NC(c1ccc(F)cc1)C1CCc3ccccc3C1=N2` (centres undefined), for which the growth was 74.1% (inactive).

As for `COc1ccc(-c2cc(-c3ccc(Cl)cc3)nc(NCCCCNc3ccnc4cc(Cl)ccc34)n2)cc1`, the growth was 78.1% (inactive).

For `Cc1cc(C)nc(SCC(=O)Nc2cccc(N=Cc3ccccc3O)c2)n1`, the growth is 102% (inactive).

With `O=C(Nc1ccc(Nc2ccncc2)cc1)c1ccc([N+](=O)[O-])cc1`, the growth is 61.7% (inactive).

Regarding `O=C1COCCN1c1ccc(NCc2cn(Cc3cccc4ccccc34)c3ccccc23)cc1`, the growth is 84.3% (inactive).

With `O=C1/C(=C\c2cccn2Cc2ccccc2)c2ccccc2N1c1c(Cl)cccc1Cl`, the growth is 77.2% (inactive).

For `CCCCCN(CCCCC)CCCCCCCCN1CCCc2ccccc21`, the growth is 109% (inactive).

For `CC(C)CSc1ncnc2nc[nH]c12`, the growth is 95.9% (inactive).

As for `CCN(CC)CCCC(C)Nc1ccnc2cc(Cl)c(SCc3ccccc3)cc12` (centres undefined), the growth was -72.2% (active).

Turning to `O=C(Nc1ccc(C(=O)/C=C/c2ccc(N3CCOCC3)cc2)cc1)Nc1ccc([N+](=O)[O-])cc1`, the growth is 105% (inactive).

As for `Cc1ccc(-c2cn(C/C=C3\C=CN(S(=O)(=O)c4ccccc4)CC3)nn2)cc1`, the growth was 97.6% (inactive).

Turning to `CCOc1ccc2sc(NS(=O)(=O)c3ccc(N)cc3)nc2c1`, the growth was 100% (inactive).

For `O=C(NCCCNC(=O)OCc1ccc2c(Br)cc(Br)c(O)c2n1)OCc1ccc2c(Br)cc(Br)c(O)c2n1`, the growth was -19.1% (active).

Consider `C=CCc1nc2ccccc2s1`, for which the growth was 100% (inactive).

On to `CCN(CC)CCCNCc1cc(-c2ccccc2)nc2ccccc12`, for which the growth is 44.2% (inactive).

As to `C=C(C)[C@@H]1CC[C@]2(C(N)=O)CC[C@]3(C)[C@H](CC[C@@H]4[C@@]5(C)C/C(=C/c6cccnc6)C(=O)C(C)(C)[C@@H]5CC[C@]43C)[C@@H]12`, the growth was 3.06% [100 µM] (active).

In the case of `COC(=O)C(=Cc1ccccc1[N+](=O)[O-])C(=O)OC`, the growth is 104% (inactive).

Regarding `CCOC(CNC(=O)c1cccc([N+](=O)[O-])c1)OCC`, the growth was 108% (inactive).

Turning to `Cc1ccc(-c2cc(O)c(-c3ccc(C)cc3C)cc2O)c(C)c1`, the growth was 74% (inactive).

As for `Fc1cc2[nH]ncc2c2c3c(c(-c4cn[nH]c4)nc12)CCCC3`, the growth is -10.6% (active).

Regarding `O=C(CCN1CCCCC1)c1ccc(Cl)cc1`, the growth was 100% (inactive).

As for `CCOC(=O)C1=C(C(=O)c2ccc(Br)cc2)C(c2ccc(Br)cc2)NC(=S)N1` (centres undefined), the growth was 88.4% (inactive).

On to `Cn1cc(-c2noc(-c3cn(C)c4ncc(F)cc34)n2)c2cc(Cl)ccc21`, for which the growth was 68.4% (inactive).

With `O=[N+]([O-])c1cc([N+](=O)[O-])c(NN=C(c2ccc(O)cc2)c2ccc(O)cc2)cc1Cl`, the growth is -91.2% (active).

As for `NNC(=O)c1ccc(C(=O)NN)cc1`, the growth is 115% (inactive).

For the molecule `CN(C)CCOc1ccc(/C(=C(/CCCl)c2ccccc2)c2ccccc2)cc1`, the growth was -18.8% (active).

`CC(=O)Nc1ccc2nc3ccc(NC(C)=O)cc3[n+](-c3ccccc3)c2c1`: the growth was 103% (inactive).

In the case of `COc1ccc(/C=C(/C(=O)c2ccc(Cl)cc2)C(=O)C(F)(F)F)cc1`, the growth was 91.9% (inactive).

As to `COc1cc2c(c(OC)c1)C1c3cc(OC)ccc3NC(=O)N1CC2` (centres undefined), the growth is 67.6% (inactive).

Take `COc1ccc(C=C2c3ccccc3-c3ccccc32)cc1`: the growth was 55.2% (inactive).

Regarding `O=S(=O)(c1ccc(N/N=C\c2ccccc2Cl)cc1)c1ccc(N/N=C/c2ccccc2Cl)cc1`, the growth is 88% (inactive).

On to `CSc1nc(N)c(N=Nc2ccc(S(=O)(=O)Nc3nnc(C)s3)cc2)c(=O)[nH]1`, for which the growth was 104% (inactive).

Take `C=C(C)[C@@H]1CC[C@]2(C)[C@H](CC=C3[C@@H]4[C@@H](C)[C@H](C)CC[C@]4(C(N)=O)CC[C@]32C)[C@@]1(C)CCC#N`: the growth is -1.03% [100 µM] (active).

Turning to `CCOC(=O)CC(c1ccccc1)C(C#N)c1ccccc1` (centres undefined), the growth was 96.2% (inactive).

Consider `Clc1ccc(/C=N/Nc2nc3ccccc3s2)c(Cl)c1`, for which the growth was 87.9% (inactive).

On to `CC1(C)CC[C@]2(C(=O)O)CC[C@]3(C)[C@H](CC[C@@H]4[C@@]5(C)CCC(=O)C(C)(C)[C@@H]5CC[C@]43C)[C@H]2[C@H]1OC(=O)C(F)(F)F`, for which the growth is -79.6% [100 µM] (active).
